Results from PubChem BioAssay (Tox21).
Unmarked numbers belong to inactive results. Results filed as inconclusive are left out. Entries that show only a call come without a potency. Activity calls are given as the source filed them. Unless noted, calls come from the whole dose curve; as a rule, active = well fitted curve in the direction sought with a large enough effect in the repeat runs; inconclusive = weak or mixed curves; inactive = no such curve, though single readings can be large; an effect the other way counts as inactive or inconclusive.

Assay: qHTS assay to identify small molecule agonists of H2AX - cell viability counter screen (AID 1224847; calls by dose curve; note: top concentration of the series differs between compounds; nearly all actives have a fitted effect of over 30% in size)
Conditions: CHO-K1 viability, CellTiter-Glo luminescence, 3 h; series mostly up to 70.9 µM
Outline: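 Cytotoxicity counter screen in wild-type CHO-K1 cells: a 3 hr compound treatment at 37C across 15 concentrations, followed by CellTiter-Glo luminescence to gauge viable cells.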
With `O=C(O)CNC(=O)c1ccc([N+](=O)[O-])cc1` the Potency was “inactive”.
For `Cn1cc(S(C)=O)c(=O)c2ccc(F)cc21` (stereo unspecified), the Potency was “inactive”.
For `C=CCOCC(CC)(CO)COCC=C`, the Potency was “inactive”.
In the case of `CC(=O)Nc1ccc(S(N)(=O)=O)cc1`, the Potency was “inactive”.
With `C=C1CC[C@H]2C[C@@H]1C2(C)C` the Potency was “inactive”.
In the case of `CCCCCCCCS(=O)(=O)Cl`, the Potency was “inactive”.
For `C=C[Si](OC(=C)C)(OC(=C)C)OC(=C)C`, the Potency was “inactive”.
For `O=C1NC(=O)[C@@]2(CCOc3ccc(F)cc32)N1`, the Potency was “inactive”.
With `CC/C=C\CC/C=C/CO` the Potency was “inactive”.
For `CN1CCCC1`, the Potency was “inactive”.
With `O=c1cc(CO)occ1O` the Potency was “inactive”.
With `CC(=O)CC(C)C` the Potency was “inactive”.
For `CO[Si](CCCOCC1CO1)(OC)OC` (stereo unspecified), the Potency was “inactive”.
In the case of `CCN(CC)CCNC(=O)c1cc(S(C)(=O)=O)ccc1OC`, the Potency was “inactive”.
For `N=C(N)c1ccccc1`, the Potency was “inactive”.
For `COc1ccc2c(c1)CCCC2=O`, the Potency was “inactive”.
With `NC(=O)c1cn(Cc2c(F)cccc2F)nn1` the Potency was “inactive”.
In the case of `NC(CSCC(=O)O)C(=O)O` (stereo unspecified), the Potency was “inactive”.
With `O=C1CCCCCCCCCCCN1` the Potency was “inactive”.
With `COc1ccc(CCN(C)CCCC(C#N)(c2cc(OC)c(OC)c(OC)c2)C(C)C)cc1OC` (stereo unspecified) the Potency was “inactive”.
For `Cc1cnc(NS(=O)(=O)c2ccc(N)cc2)nc1`, the Potency was “inactive”.
For `CC(=O)N(CC(O)CO)c1c(I)c(C(=O)NCCO)c(I)c(C(=O)NCC(O)CO)c1I` (stereo unspecified), the Potency was “inactive”.
With `C/C=C(\C)C#N` the Potency was “inactive”.
In the case of `COC(=O)CCSCCC(=O)OC`, the Potency was “inactive”.
With `COc1ccccc1OCC(O)CN1CCN(CC(=O)Nc2c(C)cccc2C)CC1` (stereo unspecified) the Potency was “inactive”.
For `CN(C)CCCSc1ccccc1NC(=O)/C=C/c1ccccc1`, the Potency was “inactive”.
With `CC(=O)OCC(=O)[C@@]1(O)CC[C@H]2[C@@H]3CCC4=CC(=O)CC[C@]4(C)[C@H]3C(=O)C[C@@]21C` the Potency was “inactive”.
In the case of `N=C(N)c1ccc(OCCCOc2ccc(C(=N)N)cc2)cc1`, the Potency was “inactive”.
With `CCC=O` the Potency was “inactive”.
In the case of `Nc1ccccc1S(=O)(=O)O`, the Potency was “inactive”.
For `Nc1nc2c(ncn2COC(CO)CO)c(=O)[nH]1`, the Potency was “inactive”.
In the case of `CCN(CC)CCOCCOC(=O)C1(c2ccccc2)CCCC1`, the Potency was “inactive”.
With `C[C@H]1C[C@@H](O)CC(C)(C)C1` the Potency was “inactive”.
In the case of `CC/C=C\CCOC(C)=O`, the Potency was “inactive”.

Assay: qHTS assay to identify small molecule antagonists of the estrogen related receptor (ERR) signaling pathway from Tox21 library (AID 1224848); note: nearly all actives have a fitted effect of over 50% in size
Conditions: ERR reporter cell line, luciferase antagonist mode, 18 h; series mostly up to 92.4 µM
Outline: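 Tox21 10K compounds in DMSO tested for ERR pathway antagonism in NTP's ERR cell line; 18 h, 37 C exposure; ONE-Glo luminescence.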
For `O=C(O)CNC(=O)c1ccc([N+](=O)[O-])cc1`, the Potency was “inactive”.
In the case of `Cn1cc(S(C)=O)c(=O)c2ccc(F)cc21` (stereo unspecified), the Potency was “inactive”.
In the case of `C=CCOCC(CC)(CO)COCC=C`, the Potency was “inactive”.
In the case of `CC(=O)Nc1ccc(S(N)(=O)=O)cc1`, the Potency was “inactive”.
For `CCCCCCCCS(=O)(=O)Cl`, the Potency was “inactive”.
With `C=C[Si](OC(=C)C)(OC(=C)C)OC(=C)C` the Potency was “inactive”.
With `CC/C=C\CC/C=C/CO` the Potency was “inactive”.
With `CN1CCCC1` the Potency was “inactive”.
With `O=c1cc(CO)occ1O` the Potency was “inactive”.
With `CC(=O)CC(C)C` the Potency was “inactive”.
With `COc1ccc2c(c1)CCCC2=O` the Potency was “inactive”.
In the case of `NC(CSCC(=O)O)C(=O)O` (stereo unspecified), the Potency was “inactive”.
For `Cc1cnc(NS(=O)(=O)c2ccc(N)cc2)nc1`, the Potency was “inactive”.
For `CC(=O)N(CC(O)CO)c1c(I)c(C(=O)NCCO)c(I)c(C(=O)NCC(O)CO)c1I` (stereo unspecified), the Potency was “inactive”.
With `C/C=C(\C)C#N` the Potency was “inactive”.
For `COC(=O)CCSCCC(=O)OC`, the Potency was “inactive”.
For `CN(C)CCCSc1ccccc1NC(=O)/C=C/c1ccccc1`, the Potency was “inactive”.
In the case of `N=C(N)c1ccc(OCCCOc2ccc(C(=N)N)cc2)cc1`, the Potency was “inactive”.
For `CCC=O`, the Potency was “inactive”.
With `Nc1ccccc1S(=O)(=O)O` the Potency was “inactive”.
With `C[C@H]1C[C@@H](O)CC(C)(C)C1` the Potency was “inactive”.
With `CC/C=C\CCOC(C)=O` the Potency was “inactive”.

Assay: qHTS assay to identify small molecule agonists of the estrogen related receptor (ERR) signaling pathway from Tox21 library (AID 1224849; calls by dose curve; note: nearly all actives have a fitted effect of over 15% in size)
Conditions: ERR reporter cell line, ONE-Glo luciferase, 18 h; at 92.4 µM (top of the series) unless noted
Outline: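 Quantitative HTS in agonist format: NTP ERR cell line, compounds transferred in DMSO after 6 h plating, 18 h incubation at 37 C, ONE-Glo luminescence endpoint.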
`O=C(O)CNC(=O)c1ccc([N+](=O)[O-])cc1` showed an activity change, positive = activation of 4.79%.
With `Cn1cc(S(C)=O)c(=O)c2ccc(F)cc21` (stereo unspecified) the activity change, positive = activation was 0.0404% [at 42.5 µM].
`C=CCOCC(CC)(CO)COCC=C` showed an activity change, positive = activation of 4.88%.
`CC(=O)Nc1ccc(S(N)(=O)=O)cc1` gave an activity change, positive = activation of 4.26%.
With `CCCCCCCCS(=O)(=O)Cl` the activity change, positive = activation was 7.34%.
`C=C[Si](OC(=C)C)(OC(=C)C)OC(=C)C` gave an activity change, positive = activation of -0.275%.
`O=c1cc(CO)occ1O` showed an activity change, positive = activation of 3.24% [at 42.5 µM].
Work on `CC(=O)CC(C)C` yielded an activity change, positive = activation of 1.24%.
With `COc1ccc2c(c1)CCCC2=O` the activity change, positive = activation was 4.85% [at 42.5 µM].
`NC(CSCC(=O)O)C(=O)O` (stereo unspecified) gave an activity change, positive = activation of 5.41% [at 42.5 µM].
`Cc1cnc(NS(=O)(=O)c2ccc(N)cc2)nc1` gave an activity change, positive = activation of 2.51% [at 42.5 µM].
Work on `CC(=O)N(CC(O)CO)c1c(I)c(C(=O)NCCO)c(I)c(C(=O)NCC(O)CO)c1I` (stereo unspecified) yielded an activity change, positive = activation of 5.17% [at 42.5 µM].
`C/C=C(\C)C#N` gave an activity change, positive = activation of 0.294%.
With `COC(=O)CCSCCC(=O)OC` the activity change, positive = activation was 1.8%.
Work on `CN(C)CCCSc1ccccc1NC(=O)/C=C/c1ccccc1` yielded an activity change, positive = activation of 9.36% [at 42.5 µM].
With `Nc1ccccc1S(=O)(=O)O` the activity change, positive = activation was 3.7%.

Assay: qHTS RealTime-Glo MT Cell Viability Assay in HepG2 cells - 24 hour (AID 1224867); note: nearly all actives have a fitted effect of over 50% in size
Conditions: RealTime-Glo luminescence; series mostly up to 76.8 µM
Outline: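 Cell number in HepG2 cultures estimated from NanoLuc luminescence generated by metabolic reduction of a prosubstrate by living cells. The homogeneous, nonlytic format allowed repeated reads at 0, 8, 16, 24, 32 and 40 h of compound exposure.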
In the case of `O=C(O)CNC(=O)c1ccc([N+](=O)[O-])cc1`, the Potency was “inactive”.
In the case of `Cn1cc(S(C)=O)c(=O)c2ccc(F)cc21` (stereo unspecified), the Potency was “inactive”.
In the case of `C=CCOCC(CC)(CO)COCC=C`, the Potency was “inactive”.
For `CC(=O)Nc1ccc(S(N)(=O)=O)cc1`, the Potency was “inactive”.
For `C=C1CC[C@H]2C[C@@H]1C2(C)C`, the Potency was “inactive”.
In the case of `CCCCCCCCS(=O)(=O)Cl`, the Potency was “inactive”.
In the case of `C=C[Si](OC(=C)C)(OC(=C)C)OC(=C)C`, the Potency was “inactive”.
With `O=C1NC(=O)[C@@]2(CCOc3ccc(F)cc32)N1` the Potency was “inactive”.
In the case of `CC/C=C\CC/C=C/CO`, the Potency was “inactive”.
For `CN1CCCC1`, the Potency was “inactive”.
For `O=c1cc(CO)occ1O`, the Potency was “inactive”.
For `CC(=O)CC(C)C`, the Potency was “inactive”.
For `CO[Si](CCCOCC1CO1)(OC)OC` (stereo unspecified), the Potency was “inactive”.
With `CCN(CC)CCNC(=O)c1cc(S(C)(=O)=O)ccc1OC` the Potency was “inactive”.
In the case of `N=C(N)c1ccccc1`, the Potency was “inactive”.
For `O=c1cc(-c2ccccc2)oc2ccccc12`, the Potency was “inactive”.
In the case of `COc1ccc2c(c1)CCCC2=O`, the Potency was “inactive”.
For `NC(=O)c1cn(Cc2c(F)cccc2F)nn1`, the Potency was “inactive”.
For `NC(CSCC(=O)O)C(=O)O` (stereo unspecified), the Potency was “inactive”.
In the case of `O=C1CCCCCCCCCCCN1`, the Potency was “inactive”.
With `COc1ccc(CCN(C)CCCC(C#N)(c2cc(OC)c(OC)c(OC)c2)C(C)C)cc1OC` (stereo unspecified) the Potency was “inactive”.
For `Cc1cnc(NS(=O)(=O)c2ccc(N)cc2)nc1`, the Potency was “inactive”.
With `CC(=O)N(CC(O)CO)c1c(I)c(C(=O)NCCO)c(I)c(C(=O)NCC(O)CO)c1I` (stereo unspecified) the Potency was “inactive”.
With `C/C=C(\C)C#N` the Potency was “inactive”.
In the case of `COC(=O)CCSCCC(=O)OC`, the Potency was “inactive”.
With `COc1ccccc1OCC(O)CN1CCN(CC(=O)Nc2c(C)cccc2C)CC1` (stereo unspecified) the Potency was “inactive”.
For `CN(C)CCCSc1ccccc1NC(=O)/C=C/c1ccccc1`, the Potency was “inactive”.
In the case of `CC(=O)OCC(=O)[C@@]1(O)CC[C@H]2[C@@H]3CCC4=CC(=O)CC[C@]4(C)[C@H]3C(=O)C[C@@]21C`, the Potency was “inactive”.
In the case of `N=C(N)c1ccc(OCCCOc2ccc(C(=N)N)cc2)cc1`, the Potency was “inactive”.
With `CCC=O` the Potency was “inactive”.
In the case of `Nc1ccccc1S(=O)(=O)O`, the Potency was “inactive”.
With `CCN(CC)CCOCCOC(=O)C1(c2ccccc2)CCCC1` the Potency was “inactive”.
With `C[C@H]1C[C@@H](O)CC(C)(C)C1` the Potency was “inactive”.
For `CC/C=C\CCOC(C)=O`, the Potency was “inactive”.
